High-throughput results as filed in PubChem BioAssay.
This is a sample that favours compounds with a hit; in the whole collection about 4.8% have one here.
Beta cell apopt = blocks beta cell apoptosis; actives 0.8% (n = 300,000); INS-1E cytokine-induced death, ATP luminescence, 48 h; percent of positive-control rescue, neutral wells zero; protection from apoptosis, % (test concentration not listed);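 active means Every replicate reaches about 75%, or at least half do and their mean reaches it too, limit read from the data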;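 further: 0% = cytokine-treated negative control wells and 100% = positive control rescue; higher means more ATP so stronger rescue from cytokine killing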
CSC inhib = cancer stem cell inhibition; inhibition, % at 7.5 µM; cancer stem cell-like cells viability, luminescence; actives 1.1% (n = 300,000); in the data active means inhibition above about 75%; tested in HMLE shEcad cells
Mdm2 MdmX PPI = human Mdm2/MdmX binding inhibition; inhibition, % at 8 µM; AID 485346; SaOS-2 split-luciferase Mdm2/MdmX complementation, luminescence; actives 3% (n = 330,000); O15151+Q00987;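 active means inhibition of at least 50% at 8 µM in the primary screen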
Target sequence (O15151 whole entry, looked up): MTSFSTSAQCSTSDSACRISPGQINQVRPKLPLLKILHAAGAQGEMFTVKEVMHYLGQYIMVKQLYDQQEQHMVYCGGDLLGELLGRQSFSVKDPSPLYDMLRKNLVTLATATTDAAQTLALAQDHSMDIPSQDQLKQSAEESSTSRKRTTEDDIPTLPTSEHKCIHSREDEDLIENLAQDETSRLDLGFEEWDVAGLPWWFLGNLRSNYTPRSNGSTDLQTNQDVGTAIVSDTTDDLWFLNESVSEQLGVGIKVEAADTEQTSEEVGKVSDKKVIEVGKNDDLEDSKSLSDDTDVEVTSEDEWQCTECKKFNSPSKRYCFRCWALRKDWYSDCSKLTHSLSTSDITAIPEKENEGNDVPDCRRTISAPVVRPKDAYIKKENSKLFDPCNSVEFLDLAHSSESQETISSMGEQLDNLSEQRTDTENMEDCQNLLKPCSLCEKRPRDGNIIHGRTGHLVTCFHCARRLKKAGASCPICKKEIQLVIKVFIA
Target sequence (Q00987 whole entry, looked up): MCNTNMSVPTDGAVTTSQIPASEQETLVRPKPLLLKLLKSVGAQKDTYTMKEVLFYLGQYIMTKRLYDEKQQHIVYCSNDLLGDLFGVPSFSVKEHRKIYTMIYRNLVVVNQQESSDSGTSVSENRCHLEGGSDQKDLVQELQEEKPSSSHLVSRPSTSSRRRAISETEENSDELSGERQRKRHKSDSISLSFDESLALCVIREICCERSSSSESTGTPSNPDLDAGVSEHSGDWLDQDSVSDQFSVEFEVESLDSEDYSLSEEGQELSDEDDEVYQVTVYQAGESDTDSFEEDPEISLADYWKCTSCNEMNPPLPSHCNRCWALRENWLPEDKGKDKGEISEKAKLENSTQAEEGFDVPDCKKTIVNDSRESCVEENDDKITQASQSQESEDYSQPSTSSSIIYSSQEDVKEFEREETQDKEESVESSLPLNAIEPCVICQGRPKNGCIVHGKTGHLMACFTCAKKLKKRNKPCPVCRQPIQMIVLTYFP
MPTP block = permeability transition pore inhibition. isolated mouse mitochondria, Ca2+ swelling absorbance, 30 min. inhibition, % at 10 µM. actives 1.4% (n = 360,000);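 active means inhibition of 50% or more, scaled per plate between neutral and stimulator controls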;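 further: 0% = DMSO wells given calcium and 100% = 1 mM EGTA wells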
Calb FLC = C. albicans growth modulation with fluconazole; C. albicans CaCi-2 (fluconazole-resistant clinical isolate) + fluconazole, Alamar Blue growth, 48 h; growth inhibition, % (test concentration not listed); actives 0.57% (n = 300,000); AID 1979;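 active means growth inhibition above about 58% in most replicates, limit read from the data, passing the limit was not always enough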;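 further: all wells also contain fluconazole at 8 µg/ml as a sub-toxic cotreatment; 0% = median of DMSO wells and 100% = median of geldanamycin control wells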
Mdm2 MdmX conf = confirmation of human Mdm2/MdmX interaction inhibitors | shares compounds with Mdm2 MdmX PPI | Mdm2-MdmX binding, luminescent assay | inhibition, % at 8 µM | actives 55% (n = 10,000) | AID 489028; in the data active means inhibition above about 40%
FLuc counter = full-length luciferase inhibition in Mdm2/MdmX counter-screen. shares compounds with Mdm2 MdmX PPI. SaOS-2 full-length luciferase counterscreen, luminescence. inhibition, % at 8 µM. actives 77% (n = 6,200). AID 504607;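 active means mean inhibition at 8 µM reaching about 37%, which flags the compound as non-specific, limit read from the data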;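 further: p53-null SaOS-2 cells with luciferase driven by a doxycycline-inducible promoter; compound on cells about two nights before reading with doxycycline added after day one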
Active calls of the source: *.

For CCOC1=C2CN(S(=O)(=O)c3ccc(C)cc3)C(c3ccc(C)cc3)CC2N(S(=O)(=O)c2ccc(C)cc2)C(c2ccccc2)C1 (configuration not stated) the results were MPTP block -1.
Screening C[C@@]12C(=O)Nc3cc(Cl)ccc3C(=O)N1[C@H]1c3cc(Br)ccc3OC[C@@H]1[C@@H]2c1ccccc1 returned Beta cell apopt 23, CSC inhib -4, Mdm2 MdmX PPI 67*, MPTP block 0, Mdm2 MdmX conf 72* and FLuc counter 31.
Oc1c(C(c2ccc(Cl)cc2)N2CCCC2)cc(Cl)c2cccnc12 (configuration not stated) was read as Beta cell apopt 16, CSC inhib 99*, Mdm2 MdmX PPI 80*, MPTP block 4, Calb FLC 99*, Mdm2 MdmX conf 72* and FLuc counter 33.
`CCCCn1c(NC(=O)CC)c(C#N)c2nc3ccccc3nc21` gave Beta cell apopt -5, CSC inhib -7, Mdm2 MdmX PPI -9, MPTP block 0 and Calb FLC 6.
`Cn1c(-c2cccc(OCc3ccccc3)c2)nc2c1c(=O)[nH]c(=O)n2Cc1ccccc1` gave Beta cell apopt 10, CSC inhib 6, Mdm2 MdmX PPI 85*, MPTP block -8 and Mdm2 MdmX conf 38.
For COc1ccc(NC(=O)c2nnn(CC(=O)Nc3ccccc3OC)c2N)c(OC)c1 the results were Beta cell apopt -2, CSC inhib 0, Mdm2 MdmX PPI 68*, MPTP block 0, Calb FLC -7 and Mdm2 MdmX conf -2.
For CCc1cc(C(=O)N/N=C/c2ccc(O)cc2O)c2ccccc2n1 the results were Beta cell apopt 93*, CSC inhib 94*, Mdm2 MdmX PPI 63*, MPTP block 0, Calb FLC 7, Mdm2 MdmX conf 64* and FLuc counter 36*.
`CCCS(=O)(=O)NC(=O)C1(C)CCN(C(=O)c2ccnc(Cl)c2)C1` (configuration not stated) gave MPTP block 0.
`COc1ccc(C2SCCN2C(=S)Nc2ccc(Cl)cc2)cc1` (configuration not stated) gave Mdm2 MdmX PPI -6, MPTP block 34 and Calb FLC -24.
C#CC(=O)N(c1ccc(OC)c(OC)c1)C(C(=O)NC1CCCC1)c1cccs1 (configuration not stated) was read as Beta cell apopt 50, CSC inhib 10, Mdm2 MdmX PPI 99*, MPTP block 0, Calb FLC 2, Mdm2 MdmX conf 100* and FLuc counter 53*.
`Cc1cc(O)c(C(C)C)cc1C1(c2cc(C(C)C)c(O)cc2C)OC(=O)c2ccccc21` gave Beta cell apopt 46, CSC inhib 150*, Mdm2 MdmX PPI 100*, MPTP block 24, Calb FLC 2, Mdm2 MdmX conf 58* and FLuc counter 22.
CCn1nc(C)cc1-c1nnc(Sc2ncc([N+](=O)[O-])s2)n1C was read as Mdm2 MdmX PPI 96*, MPTP block -1, Calb FLC 0, Mdm2 MdmX conf 97* and FLuc counter 51*.
`O=C(NCC1CCCO1)c1c(O)c2cccc3c2n(c1=O)CC3` (configuration not stated) gave Beta cell apopt 1, CSC inhib 4, Mdm2 MdmX PPI 69*, MPTP block 5, Calb FLC -1, Mdm2 MdmX conf 69* and FLuc counter 55*.
Screening CC1(C(=O)NCC2CC2)CCN1C(=O)C1(c2ccccc2)CC1 (configuration not stated) returned MPTP block -1.
For CN(C)c1ccc(NC(=O)/C=C/c2c(Cl)cccc2Cl)cc1 the results were Beta cell apopt 6, Mdm2 MdmX PPI 64*, MPTP block 23, Calb FLC 1, Mdm2 MdmX conf 69* and FLuc counter 50*.
COc1ccc(CCNC(=O)CSc2nnc(-c3ccco3)c(-c3ccco3)n2)cc1OC was read as Beta cell apopt 3, Mdm2 MdmX PPI -12 and Calb FLC 15.
For O=c1[nH][nH]c2c1[C@H](c1ccc(F)cc1)O[C@H](CCC(F)(F)F)C2 the results were MPTP block -2.
COc1ccccc1-c1cc2nc(-c3ccccc3)cc(N3CCN(C(=O)c4ccco4)CC3)n2n1 was read as MPTP block 0.
O=c1[nH]c2ccc(Cl)cc2c(-c2ccccc2)c1SC(=S)N1CCCCC1 was read as Beta cell apopt 0, CSC inhib 28, Mdm2 MdmX PPI 61*, MPTP block 1, Calb FLC -3, Mdm2 MdmX conf 44* and FLuc counter 57*.
For Cc1cc(C(=O)CSc2nnnn2C)c(C)n1CCc1ccc(Cl)cc1 the results were Beta cell apopt -7, CSC inhib -9, Mdm2 MdmX PPI 55*, MPTP block 0 and Mdm2 MdmX conf 29.
`COC(=O)[C@]12CCCCC=C1N(Cc1ccc(Cl)cc1Cl)C(=O)[C@H](CC(=O)NCc1cccs1)C2` gave MPTP block 1.
Cc1cc(C)cc(NC(=O)C(Sc2ncnc3ccccc23)c2ccccc2)c1 (configuration not stated) was read as Beta cell apopt -4, CSC inhib 32, Mdm2 MdmX PPI 4, MPTP block 2 and Calb FLC 4.
For O=C1N/C(=N\N=C\c2cccs2)SC1Cc1ccc(Cl)cc1Cl (configuration not stated) the results were Beta cell apopt -5, CSC inhib 39, Mdm2 MdmX PPI 74*, MPTP block 0, Calb FLC -3, Mdm2 MdmX conf 51* and FLuc counter 70*.
Screening COc1cccc(CN2CC(C(=O)NCCSc3nnnn3C)CCC2=O)c1 (configuration not stated) returned Beta cell apopt -2, CSC inhib -3, Mdm2 MdmX PPI -10, MPTP block -2 and Calb FLC 2.
For Cc1nc(Cl)c(C(=O)NCc2ccccc2)c(C)c1Cl the results were Beta cell apopt 1, CSC inhib 3, Mdm2 MdmX PPI 18, MPTP block -2 and Calb FLC 0.
Screening O=C(NCc1cccs1)c1nc2c(nnn2Cc2ccccc2Cl)c(=O)[nH]1 returned Beta cell apopt 5, CSC inhib 111*, MPTP block -2 and Calb FLC 45.
